Common to all, as to test: NCI-60 one-dose screen, 48 h (100 = growth as untreated, 0 = no growth, -100 = all killed)
The test system of one experiment is DU-145 prostate. To be noted: 10 µM unless noted.
In a further experiment the test system is K-562 leukemia. Conditions: 10 µM unless noted.
The subject of a further experiment is MALME-3M melanoma. To be noted: 10 µM unless noted.
The subject of the next experiment is MDA-MB-231 breast. Conditions: 10 µM unless noted.
The next experiment concerns RXF 393 renal. Conditions: 10 µM unless noted.
A further experiment has as its system SF-268 CNS. Conditions: 10 µM unless noted.
In a further experiment the test system is SF-295 CNS. To be noted: 10 µM unless noted.
A further experiment relates to SF-539 CNS. To be noted: 10 µM unless noted.
In another experiment the test system is UACC-257 melanoma. Conditions: 10 µM.
The next experiment concerns M14 melanoma. Conditions: 10 µM unless noted.

Compounds without any hit were thinned out: in the full panel of roughly 83,000, 20% have a hit.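 Method: cells in 96-well plates; compound added at one concentration; 48 h incubation; percent growth measured; values under 10 scored active.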 A number with no mark means an inactive call. The source made the active and inactive calls.

The source of these data is PubChem BioAssay (NCI).

Regarding `COc1cc2nc(Cl)nc(NCCO)c2cc1OC`, the growth in the experiment on DU-145 prostate was 112%; in the experiment with K-562 leukemia it was 105%; in the experiment with MALME-3M melanoma it was 94.4%; in the experiment with MDA-MB-231 breast, 109%; in the experiment with RXF 393 renal, 107%; in the experiment on SF-268 CNS it was 110%. Further, the growth with SF-295 CNS was 103%; in the experiment with SF-539 CNS, 96.1%; in the experiment with UACC-257 melanoma it was 98.6%; with M14 melanoma, 110%.
For the molecule `COc1ccc(Cn2c(SC)nc(=O)n(Cc3ccc(Cl)cc3)c2=O)cc1`, the growth with DU-145 prostate was 103%; with K-562 leukemia it was 92.6%; with MALME-3M melanoma, 95.1%; with MDA-MB-231 breast, 99.4%; in the experiment on RXF 393 renal it was 107%; in the experiment on SF-268 CNS it was 94.1%. Besides, the growth in the experiment with SF-295 CNS is 59.7%; with SF-539 CNS it was 106%; with UACC-257 melanoma, 102%; in the experiment with M14 melanoma, 98.6%.
Consider `O=C(N/N=C/c1c(Cl)cccc1Cl)c1ccccc1Nc1ccnc(C(F)(F)F)c1`, for which the growth was 109% in the experiment with DU-145 prostate; 78.4% in the experiment on K-562 leukemia; 81% with MALME-3M melanoma; 73.8% in the experiment with MDA-MB-231 breast; 49.3% in the experiment with RXF 393 renal; 73.2% in the experiment with SF-268 CNS. Moreover, the growth with SF-295 CNS is 72.9%; in the experiment with SF-539 CNS it was 86.6%; in the experiment on UACC-257 melanoma, 60.4%; with M14 melanoma, 71.6%.
For `O=C(/C=C/c1ccccc1)n1c(-c2ccc(Cl)cc2)nc2ccccc21`, the growth is 11.1% in the experiment with DU-145 prostate; 39.8% in the experiment with K-562 leukemia; 15.9% with MALME-3M melanoma; -26.5% (active) in the experiment on MDA-MB-231 breast; -65.2% (active) with RXF 393 renal; -11.9% (active) in the experiment with SF-268 CNS. The growth in the experiment on SF-295 CNS was -52% (active); with SF-539 CNS, -48.4% (active); with UACC-257 melanoma, -64.4% (active); with M14 melanoma, -37.3% (active).
Consider `CCC1=C[C@@H]2CN(C1)Cc1c([nH]c3ccccc13)[C@@](C(=O)OC)(c1cc3c(cc1OC)N(C=O)[C@H]1[C@@](O)(C(=O)OC)[C@H](OC(C)=O)[C@]4(CC)[C@@H]5C[C@@H]5CN5CC[C@]31[C@@H]54)C2`, for which the growth in the experiment with DU-145 prostate was -9.76% (active); with K-562 leukemia, 9.35% (active); with MALME-3M melanoma, 40.4%; with MDA-MB-231 breast, -24% (active); in the experiment with RXF 393 renal, 40.7%; in the experiment on SF-268 CNS, 16.1%. Moreover, the growth was -32.8% (active) in the experiment on SF-295 CNS, -18.1% (active) in the experiment with SF-539 CNS, 52.5% in the experiment with UACC-257 melanoma and 3.92% (active) in the experiment on M14 melanoma.
For the molecule `CC(C)[C@H](CO)Nc1nc(Nc2ccc(C(=O)NCCNS(=O)(=O)c3cccc4c(N(C)C)cccc34)c(Cl)c2)c2ncn(C(C)C)c2n1`, the growth was 29% in the experiment with DU-145 prostate; 10.9% in the experiment on K-562 leukemia; 51.2% with MALME-3M melanoma; 7.36% (active) in the experiment on MDA-MB-231 breast; -57.1% (active) in the experiment on RXF 393 renal; 0.765% (active) in the experiment with SF-268 CNS. For the same molecule, the growth is -16.5% (active) in the experiment with SF-295 CNS, -50.2% (active) in the experiment with SF-539 CNS, 3.15% (active) with UACC-257 melanoma and 23.5% in the experiment on M14 melanoma.
Take `CCC1CCc2nc3sc(C(=O)Nc4cccc(C)c4)c(N)c3cc2C1` (stereo not given): the growth with DU-145 prostate is 78.3%; with K-562 leukemia it was 35.8%; in the experiment with MALME-3M melanoma, 47.4%; in the experiment on MDA-MB-231 breast, 79.8%; in the experiment on RXF 393 renal it was 83.9%; with SF-268 CNS, 77.6%. Also, the growth was 70.4% in the experiment on SF-295 CNS, 73.1% with SF-539 CNS, 56.3% in the experiment on UACC-257 melanoma and 55.1% in the experiment with M14 melanoma.
On to `O=C1Nc2ccc(Br)cc2C1=N/C=c1\[nH]c(=O)/c(=C/c2ccc(Cl)cc2)s1`, for which the growth is 102% in the experiment on DU-145 prostate; 81% in the experiment on K-562 leukemia; 93.6% in the experiment on MALME-3M melanoma; 88.6% with MDA-MB-231 breast; 94.9% in the experiment with RXF 393 renal; 95.2% in the experiment with SF-268 CNS. For the same molecule, the growth in the experiment on SF-295 CNS is 96.5%; with SF-539 CNS, 90.7%; with UACC-257 melanoma it was 95.7%; in the experiment on M14 melanoma, 101%.
As for `COc1cc(CNC(=O)CCSc2nc3ccccc3c(=O)n2Cc2cc(OC)c(OC)c(OC)c2)cc(OC)c1OC`, the growth was 58.1% with DU-145 prostate; 8.67% (active) in the experiment with K-562 leukemia; 40.9% in the experiment with MALME-3M melanoma; 46% in the experiment with MDA-MB-231 breast; 43.6% with RXF 393 renal; 50.4% in the experiment on SF-268 CNS. Moreover, the growth in the experiment on SF-295 CNS is 36.6%; with SF-539 CNS, 25.4%; with UACC-257 melanoma, 59.1%; in the experiment on M14 melanoma, 6.56% (active).
As for `Cc1ccc(C2=NN(c3ccc(S(=O)(=O)NC(=O)NCc4ccccc4)cc3)C(c3ccc(N(C)C)cc3)C2)c(C)c1` (stereo not given), the growth in the experiment on DU-145 prostate was 82.7%; in the experiment on K-562 leukemia, 49.6%; in the experiment with MALME-3M melanoma, 87%; with MDA-MB-231 breast, 75.7%; with RXF 393 renal, 53%; in the experiment on SF-268 CNS, 50.8%. In addition, the growth in the experiment with SF-295 CNS is 52.7%; in the experiment with SF-539 CNS, 37.6%; with UACC-257 melanoma, 60.3%; in the experiment on M14 melanoma, 27.3%.
On to `Cc1ccc(Cn2c(-c3cccs3)nc3ccccc32)cc1`, for which the growth in the experiment with DU-145 prostate was 110%; in the experiment on K-562 leukemia, 5.16% (active); with MALME-3M melanoma it was 120%; in the experiment on MDA-MB-231 breast, 96.2%; with RXF 393 renal, 92.5%; in the experiment on SF-268 CNS it was 104%. In addition, the growth is 72% with SF-295 CNS, 102% in the experiment with SF-539 CNS, 89.9% in the experiment with UACC-257 melanoma and 107% with M14 melanoma.
